Results on 40 molecules are retold here after PubChem BioAssay (EPA / NIEHS).

Structures are written as SMILES. Active and inactive are the calls of the source. How the source made its calls: active means hit-call score of the fitted dose curve at least 0.9, where 1 is the maximum; inactive means score below 0.9.

Sequence of Cytochrome P450 3A4 (Homo sapiens) (P08684 whole entry, looked up): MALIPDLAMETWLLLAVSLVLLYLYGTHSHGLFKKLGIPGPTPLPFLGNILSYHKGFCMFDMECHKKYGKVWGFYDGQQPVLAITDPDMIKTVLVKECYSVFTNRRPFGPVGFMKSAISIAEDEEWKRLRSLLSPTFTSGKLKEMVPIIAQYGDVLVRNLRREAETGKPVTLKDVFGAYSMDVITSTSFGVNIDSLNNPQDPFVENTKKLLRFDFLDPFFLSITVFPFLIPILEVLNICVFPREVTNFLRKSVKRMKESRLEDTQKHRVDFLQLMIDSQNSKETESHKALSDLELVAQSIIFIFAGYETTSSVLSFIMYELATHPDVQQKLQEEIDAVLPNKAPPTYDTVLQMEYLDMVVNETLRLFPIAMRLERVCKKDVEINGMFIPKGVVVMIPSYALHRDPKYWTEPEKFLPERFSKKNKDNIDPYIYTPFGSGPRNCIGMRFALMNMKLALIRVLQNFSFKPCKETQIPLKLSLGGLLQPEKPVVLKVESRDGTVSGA

Read-out in this experiment: Cytochrome P450 3A4 (Homo sapiens) (UniProt P08684)
The experiment is described as follows: LTEA_HepaRG_CYP3A4: Life Technologies and Expression Analysis (LTEA) Assay for CYP3A4 using HepaRG (AID 2283487). Particulars: mRNA level, 48 h; actives raise or lower the signal. On the procedure: LTEA_HepaRG is a cell based, multiplexed-readout assay that uses HepaRG, a human liver cell line, with measurements taken at 48 hours after chemical dosing on a 96-well plate.LTEA_HepaRG_CYP3A4 is one of 102 assay component(s) measured in the LTEA HepaRG cell culture assay. It is a marker of NR mediated metabolism.Data from the assay component LTEA_HepaRG_CYP3A4 was analyzed into 1 endpoint. This assay endpoint, LTEA_HepaRG_CYP3A4, was analyzed with bidirectional fitting relative to DMSO as the negative control and baseline of activity. Using a type of inducible reporter, measures of mRNA induction for gain or loss-of-signal activity can be used to understand regulation of transcription factor activity. To generalize the intended target to other relatable targets, this assay endpoint is annotated to the cyp intended target family, where the subfamily is xenobiotic metabolism.
A total of 1060 chemcials from the ToxCast library were tested in eight-point concentration-response experiments. Cell culture and cytotoxicity assays were conducted at Thermo Fisher Scientific's Custom Services facility (Madison, WI). A single lot of human HepaRG cells (Thermo Fisher Scientific, Frederick, MD) was used for the cell culture experiments. 96-well format collagen type I coated plates of human HepaRG cells were prepared using established methods. Briefly, cryopreserved HepaRG cells were thawed, plated at a density of approximately 100,000 cells/well in HepaRG Thaw, Plate, and General Purpose media (HPRG770, Thermo Fisher Scientific), and incubated for 48 hours. 0.5% DMSO was selected as vehicle control to balance the requisite need of DMSO in HepaRG cultures to maintain differentiation (for example, baseline metabolism, proportions of hepatocytes vs. cholangiocytes), while enabling further hepatic receptor pathway activation (for example, PXR and CAR) in response to chemical exposure. 48 hours after plating, the culture medium was replaced with HepaRG Serum-Free Incudtion Media. Cells were exposed to each test chemical in duplicate and maintained in CO2 incubators for another 48 hours. Chemical plates were thawed to room temperature and 200x concentrations of treatment groups were prepared. 8-point conentration-reponse curves were made with the highest exposure at 100 uM, followed by half-log dilutions, all in 0.5% DMSO. Each test plate contained variouse controls, induction positive controls (1mM phenobarbital), cytotoxicity positive controls ([…] aflatoxin B1), vehicle controls (0.5% DMSO), and total lysis controls (0.5% DMSO). Cell morphology images were taken using an Essen IncuCyte FLR automated microscope, with six 96-well plates imaged in about 24 minutes. Images were captured and exported and JPEG files. Spent culture media was transfered to black-well plates for the LDH assay, and remaining media was sorted at -80 C for later use. Cells were treated with RLT buffer and frozen until shipped for gene expression analysis. Total RNA was isolated from the cell suspension in 75 uL of Buffer RLT (Qiagen, Germantown, MD 20874) by Quintiles/Expression Analysis (Durham, NC) using a custom isolation procedure. Total RNA from each plate well was transferred to a preamplification plate. Fluidigm's 96.96 Dynamic ArrayTM (Fluidigm, Amsterdam, the Netherlands) technology was used for gene expression analyses by quantitative reverse transcription polymerase chain reaction (qRT-PCR, performed by Quintiles/Expression Analysis, Durham, NC)89. Standard TaqManTM Assays (Applied Biosystems/ThermoFisher Scientific, Foster City, CA) were used to assess the expression of 93 genes selected based on their selectivity and sensitivity to important hepatic receptors known to be modulated by environmental chemicals; importance in human hepatocyte functionality; and hepatotoxicity. […]
Consider `O=C(NC(=O)c1cc(F)c(F)cc1Cl)Nc1cc(F)ccc1N1CCC(C(=O)O)CC1`, for which the molecule was classed as inactive.

As for `Oc1ccc(C(c2ccc(O)cc2)(C(F)(F)F)C(F)(F)F)cc1`, the AC50 was 81.7 µM (active).

On to `Clc1ccc(Cl)cc1`, for which the result was inactive.

Regarding `ClC1=C(Cl)[C@]2(Cl)[C@@H]3[C@@H](Cl)[C@H]4O[C@H]4[C@@H]3C1(Cl)C2(Cl)Cl`, the AC50 was 1.35 µM (active).

For `COS(=O)(=O)OC`, the call was inactive.

Take `CC(C)C(=O)OCC(C)(C)C(OC(=O)C(C)C)C(C)C` (stereo not given): the molecule was classed as inactive.

Take `Cc1cc2c3c(c1)C(c1ccccc1)=N[C@@H](NC(=O)c1ccncc1)C(=O)N3CC2`: the AC50 is 3.86 µM (active).

For the molecule `O=C(O)C(F)(F)C(F)(F)C(F)(F)C(F)(F)C(F)(F)C(F)(F)C(F)(F)C(F)(F)F`, the AC50 is 81.7 µM (active).

Take `Cc1cc(O)ccc1Cl`: the outcome was inactive.

As for `O=C(O)C(F)(F)C(F)(F)C(F)(F)C(F)(F)C(F)(F)C(F)(F)C(F)(F)C(F)(F)C(F)(F)F`, the AC50 was 75.8 µM (active).

For `O=S(=O)(O)C(F)(F)C(F)(F)C(F)(F)C(F)(F)C(F)(F)C(F)(F)F`, the concentration at half-maximal activity (AC50) was 34.9 µM (active).

Regarding `N#Cc1ccc(N(CC(N)=O)CC(F)(F)F)cc1C(F)(F)F`, the molecule was called inactive.

With `c1ccc(-c2ccccc2)cc1`, the result was inactive.

On to `CCC(=O)O[C@H]1CC[C@H]2[C@@H]3CCC4=CC(=O)CC[C@]4(C)[C@H]3CC[C@]12C`, for which the result was inactive.

On to `CCOC(=O)C(O)(c1ccc(Cl)cc1)c1ccc(Cl)cc1`, for which the call was inactive.

Consider `Cc1cccc([N+](=O)[O-])c1`, for which the molecule was classed as inactive.

Regarding `Cc1cccc(C)c1N`, the call was inactive.

With `ClC(Cl)=C(c1ccc(Cl)cc1)c1ccc(Cl)cc1`, the half-maximal activity concentration (AC50) is 7.4 µM (active).

In the case of `CCCCCCOC(=O)c1ccccc1C(=O)OCCCCCC`, the molecule was classed as inactive.

Regarding `CN(C)CCO`, the molecule was called inactive.

For the molecule `C[C@]12CCC(=O)C=C1CC[C@@H]1[C@@H]2CC[C@]2(C)C(=O)CC[C@@H]12`, the AC50 was 30.8 µM (active).

Consider `CC1=C2C[C@H]3[C@@H](CC=C4C[C@@H](O)CC[C@@]43C)[C@@H]2CC[C@]12O[C@@H]1C[C@H](C)CN[C@H]1[C@H]2C`, for which the molecule was called inactive.

`Cc1cc(-c2ccc(N)c(C)c2)ccc1N`: the molecule was called inactive.

For the molecule `CCCN(CCC)N=O`, the call was inactive.

On to `Cc1ccc(O)c(C)c1`, for which the molecule was called inactive.

Take `Cc1ccccc1CO[C@@H]1C[C@@]2(C(C)C)CC[C@]1(C)O2`: the AC50 was 23.1 µM (active).

As to `CCCCCCCCCc1ccc(O)cc1`, the result was inactive.

With `Oc1c(Cl)c(Cl)c(Cl)c(Cl)c1Cl`, the half-maximal activity concentration (AC50) was 4.73 µM (active).

Turning to `CC(c1ccc(O)cc1)(c1ccc(O)cc1)c1ccc(O)cc1`, the concentration at half-maximal activity (AC50) is 23.6 µM (active).

`CCC(C)c1cc([N+](=O)[O-])cc([N+](=O)[O-])c1O` (stereo not given): the AC50 was 2.37 µM (active).

For `O=S(=O)(O)C(F)(F)C(F)(F)C(F)(F)C(F)(F)F`, the result was inactive.

On to `Nn1cnnc1`, for which the result was inactive.

Regarding `O=C(O)C(F)(F)C(F)(F)C(F)(F)C(F)(F)C(F)(F)F`, the molecule was called inactive.

In the case of `O=C(N[C@H]1CN2CCC1CC2)c1cc2ccoc2cn1`, the molecule was classed as inactive.

Regarding `Clc1ccc(C(c2ccccc2Cl)C(Cl)(Cl)Cl)cc1` (stereo not given), the AC50 was 2.46 µM (active).

Take `CCSC(=O)N(CC)C1CCCCC1`: the outcome was inactive.

For the molecule `C[C@]12CCC(=O)C=C1CC[C@@H]1[C@@H]2CC[C@@]2(C)[C@H]1CC[C@]2(C)O`, the call was inactive.

Consider `C=CC(=O)NCNC(=O)C=C`, for which the molecule was called inactive.

For the molecule `CN(C)c1nc(=O)n(C2CCCCC2)c(=O)n1C`, the AC50 was 50 µM (active).

For `CC(C)(O)C(=O)Nc1ccc([N+](=O)[O-])c(C(F)(F)F)c1`, the result was inactive.
